Measurements taken from PubChem BioAssay (Tox21).
Results filed as inconclusive are left out. Active and inactive are the calls of the source. Unless noted, the call rests on the fitted dose curve.

Columns and labels:
[1] = qHTS assay to identify small molecule agonists of the peroxisome proliferator-activated receptor delta (PPARd) signaling pathway - cell viability counter screen (AID 743211; active means well fitted curve in the direction sought with a large enough effect in the repeat runs; an effect the other way counts as inactive or inconclusive; further: nearly all actives have a fitted effect of over 55% in size)
Method in brief: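 In the same wells used for beta-lactamase reporter measurement, cytotoxicity is scored by CellTiter-Glo. HEK293H PPARd-bla cells receive compound for 17 h at 37C following a 5 h settling period.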

[2] = qHTS assay to identify small molecule antagonists of the peroxisome proliferator-activated receptor delta (PPARd) signaling pathway - cell viability counter screen (AID 743213; active means well fitted curve in the direction sought with a large enough effect in the repeat runs; an effect the other way counts as inactive or inconclusive; further: nearly all actives have a fitted effect of over 50% in size)
Method in brief: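 PPARd-bla HEK293H cells were treated with compounds plus agonist L165041 (300 nM final) for 17 h at 37 C. Viability was then read in the same wells by CellTiter-Glo luminescence after 30 min at room temperature.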

[3] = target: Peroxisome proliferator-activated receptor delta (Homo sapiens) (UniProt Q03181); assay: qHTS assay to identify small molecule antagonists of the peroxisome proliferator-activated receptor delta (PPARd) signaling pathway (AID 743215; active means well fitted inhibition curve with a large enough effect in the signal ratio in the repeat runs, not every such curve was filed as active; the % refers to the signal ratio;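 further: cells stimulated with agonist L165041 at 300 nM final during compound exposure; series mostly up to about 62 µM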)
Method in brief: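 Cells: HEK293H with a UAS-driven beta-lactamase reporter responsive to PPARd. Compounds were co-added with L165041 (300 nM, final) and incubated 17 h at 37 C before a 2 h room-temperature FRET substrate step and fluorescence reading.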

[4] = target: Bile acid receptor (Homo sapiens) (UniProt Q96RI1); assay: qHTS assay to identify small molecule antagonists of the farnesoid-X-receptor (FXR) signaling pathway (AID 743217; active means well fitted inhibition curve with a large enough effect in the signal ratio in the repeat runs, not every such curve was filed as active; the % refers to the signal ratio)
Method in brief: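 Cells carrying a UAS-driven beta-lactamase reporter (GeneBLAzer FXR-UAS-bla HEK 293T) were plated and rested 5 h at 37 °C. Compounds in DMSO were added alongside chenodeoxycholic acid agonist at 50 uM final and left 16 h at 37 °C before FRET substrate readout.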

[5] = qHTS assay to identify small molecule agonists of the farnesoid-X-receptor (FXR) signaling pathway - cell viability counter screen (AID 743218; active means well fitted curve in the direction sought with a large enough effect in the repeat runs; an effect the other way counts as inactive or inconclusive; further: nearly all actives have a fitted effect of over 45% in size; further: potency means the concentration at half of the fitted maximal effect)
Method in brief: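 Cells were seeded, left 5 h at 37 C and 5% CO2, then dosed with compound in DMSO for 16 h. After the beta-lactamase FRET read, CellTiter-Glo was added and luminescence measured 30 min later.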

[6] = target: Bile acid receptor (Homo sapiens) (UniProt Q96RI1); assay: qHTS assay to identify small molecule agonists of the farnesoid-X-receptor (FXR) signaling pathway (AID 743220; active means well fitted activation curve with a large enough effect in the signal ratio in the repeat runs, not every such curve was filed as active; the % refers to the signal ratio)
Method in brief: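 FXR-UAS-bla HEK 293T cells carrying a UAS-driven beta-lactamase reporter were plated for 5 h at 37C/5% CO2, then exposed to DMSO-dissolved Tox21 10K compounds for 16 h at 37C. A LiveBLAzer B/G FRET substrate was loaded for 2 h at room temperature before fluorescence reading.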

[7] = qHTS assay to identify small molecule antagonists of the farnesoid-X-receptor (FXR) signaling pathway - cell viability counter screen (AID 743221; active means well fitted cell-killing curve with a large enough effect in the repeat runs, not every such curve was filed as active; further: nearly all actives have a fitted effect of over 50% in size)
Method in brief: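 Here viability was scored by luminescence after CellTiter-Glo addition to wells already read for beta-lactamase. Prior treatment: compound plus CDCA (50 uM final), 16 h, 37 C, HEK 293T FXR-bla cells.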

[8] = qHTS assay to identify small molecule agonists of the vitamin D receptor (VDR) signaling pathway - cell viability counter screen (AID 743224; active means well fitted curve in the direction sought with a large enough effect in the repeat runs; an effect the other way counts as inactive or inconclusive; further: series mostly up to about 63 µM; nearly all actives have a fitted effect of over 50% in size)
Method in brief: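 Cells: VDR-bla, 2,000/well, settled 4 h. Treatment: compounds in DMSO, 16 h, 37C/5% CO2. Readout: CellTiter-Glo luminescence after 30 min RT.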

[9] = qHTS assay to identify small molecule agonists of the NFkB signaling pathway (AID 1159509; active means well fitted curve in the direction sought with a large enough effect in the signal ratio in the repeat runs, not every such curve was filed as active; the % refers to the signal ratio; further: series mostly up to about 61 µM)
Method in brief: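 Pathway activation was measured in ME-180 cells stably expressing beta-lactamase under NF-kB response element control. Substrate cleavage was read as the 460/530 nm emission shift after 5 hr compound incubation.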

[10] = qHTS assay to identify small molecule agonists of the NFkB signaling pathway - cell viability counter screen (AID 1159515); further: series mostly up to about 61 µM; nearly all actives have a fitted effect of over 55% in size
Method in brief: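 Cells are seeded (2,000 NFkB-bla ME-180 per well), rested overnight, and dosed with DMSO-dissolved compounds for 5 hr at 37 C. Viability is then read by CellTiter-Glo luminescence after 30 min at room temperature.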

[11] = qHTS assay to identify small molecule agonists of the endoplasmic reticulum stress response signaling pathway (AID 1159516; active means well fitted activation curve with a large enough effect in the signal ratio in the repeat runs, not every such curve was filed as active; the % refers to the signal ratio)
Method in brief: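 Cells are seeded at 1,500 per well and incubated overnight. Compounds in DMSO are added for 5 hr at 37 C, then beta-lactamase FRET substrate for 2 hr at room temperature, and fluorescence at 460 and 530 nm is measured.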

[12] = qHTS assay to identify small molecule agonists of the endoplasmic reticulum stress response signaling pathway - cell viability counter screen (AID 1159517);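 further: HeLa cells carrying an ER stress response element beta-lactamase reporter; series mostly up to about 61 µM; nearly all actives have a fitted effect of over 50% in size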
Method in brief: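 Cpd-treated ESRE-bla HeLa (5 hr, 37 C) → LiveBLAzer 2 hr RT → CellTiter-Glo 30 min RT → luminescence.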

[13] = qHTS assay to identify small molecule agonists of the AP-1 signaling pathway - cell viability counter screen (AID 1159525); further: nearly all actives have a fitted effect of over 55% in size
Method in brief: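 Each titration point was normalised to DMSO and tetra n-octyl ammonium bromide controls. The read was Cell Titer Glo luminescence after 30 min at RT, following 5 h compound exposure of ME-180 AP-1-bla cells at 37 °C.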

[14] = qHTS assay to identify small molecule agonists of the AP-1 signaling pathway (AID 1159526)
[15] = target: Nuclear receptor ROR-gamma (Homo sapiens) (UniProt P51449); assay: qHTS assay to identify small molecule antagonists of the retinoid-related orphan receptor gamma (ROR-gamma) signaling pathway (AID 1159521; active means well fitted curve in the direction sought with a large enough effect in the repeat runs; an effect the other way counts as inactive or inconclusive; further: nearly all actives have a fitted effect of over 50% in size; further: potency means the concentration at half of the fitted maximal effect)
Method in brief: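 Test compounds were applied to Tet-on RORγ CHO cells 2 h ahead of doxycycline hyclate (1 uM final). Luciferase reporter activity was quantified by luminescence after 16 h at 37 C and 5% CO2.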

[16] = target: Vitamin D3 receptor (Homo sapiens) (UniProt P11473); assay: qHTS assay to identify small molecule agonists of the vitamin D receptor (VDR) signaling pathway (AID 743222)
Method in brief: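 Cells carrying a VDR-driven beta-lactamase reporter are seeded at 2,000 per well and rested 4 h. Compounds in DMSO are added for 16 h at 37C, and FRET substrate fluorescence is measured after 2 h at room temperature.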

[17] = target: Vitamin D3 receptor (Homo sapiens) (UniProt P11473); assay: qHTS assay to identify small molecule antagonists of the vitamin D receptor (VDR) signaling pathway (AID 743223; active means well fitted inhibition curve with a large enough effect in the signal ratio in the repeat runs, not every such curve was filed as active; the % refers to the signal ratio)
Method in brief: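 Inhibition of agonist-driven VDR signalling is scored in VDR-bla cells: 3 nM final 1alpha,25-dihydroxyvitamin D3 plus compound, 16 h at 37C, then beta-lactamase detection by FRET substrate fluorescence after 2 h.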

[18] = target: Peroxisome proliferator-activated receptor delta (Homo sapiens) (UniProt Q03181); assay: qHTS assay to identify small molecule agonists of the peroxisome proliferator-activated receptor delta (PPARd) signaling pathway (AID 743212)
Method in brief: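 Cells expressing a UAS-driven beta-lactamase reporter (PPARd-bla HEK293H) were given test compounds after a 5 h settle and kept at 37 C. Reporter activity was then measured as FRET fluorescence using LiveBLAzer B/G substrate.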

[19] = qHTS assay to identify small molecule antagonists of the vitamin D receptor (VDR) signaling pathway - cell viability counter screen (AID 743225; active means well fitted curve in the direction sought with a large enough effect in the repeat runs; an effect the other way counts as inactive or inconclusive; further: nearly all actives have a fitted effect of over 50% in size)
Method in brief: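 Compounds were pinned onto VDR-bla HEK 293T cells together with 1-alpha,25-dihydroxyvitamin D3 at 3 nM final. After 16 h at 37C and 5% CO2 plus the reporter readout, cell viability was measured by CellTiter-Glo luminescence (30 min, room temperature).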

Measured: Potency

Sequence of Bile acid receptor (Homo sapiens) (Q96RI1 whole entry, looked up): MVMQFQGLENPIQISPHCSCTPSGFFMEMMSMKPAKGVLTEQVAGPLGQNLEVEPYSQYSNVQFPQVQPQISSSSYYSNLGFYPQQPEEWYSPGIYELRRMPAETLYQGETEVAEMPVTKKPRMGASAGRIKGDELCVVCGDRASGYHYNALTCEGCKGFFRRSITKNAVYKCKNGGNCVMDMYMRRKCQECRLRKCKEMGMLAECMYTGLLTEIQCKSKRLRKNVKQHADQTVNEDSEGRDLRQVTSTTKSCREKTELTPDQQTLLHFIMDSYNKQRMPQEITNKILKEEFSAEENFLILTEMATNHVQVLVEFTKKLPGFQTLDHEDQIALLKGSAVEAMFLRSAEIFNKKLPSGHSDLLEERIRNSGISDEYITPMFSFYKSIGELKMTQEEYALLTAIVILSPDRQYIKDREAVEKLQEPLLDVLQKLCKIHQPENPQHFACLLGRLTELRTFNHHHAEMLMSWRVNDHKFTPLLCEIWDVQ
Sequence of Peroxisome proliferator-activated receptor delta (Homo sapiens) (Q03181 whole entry, looked up): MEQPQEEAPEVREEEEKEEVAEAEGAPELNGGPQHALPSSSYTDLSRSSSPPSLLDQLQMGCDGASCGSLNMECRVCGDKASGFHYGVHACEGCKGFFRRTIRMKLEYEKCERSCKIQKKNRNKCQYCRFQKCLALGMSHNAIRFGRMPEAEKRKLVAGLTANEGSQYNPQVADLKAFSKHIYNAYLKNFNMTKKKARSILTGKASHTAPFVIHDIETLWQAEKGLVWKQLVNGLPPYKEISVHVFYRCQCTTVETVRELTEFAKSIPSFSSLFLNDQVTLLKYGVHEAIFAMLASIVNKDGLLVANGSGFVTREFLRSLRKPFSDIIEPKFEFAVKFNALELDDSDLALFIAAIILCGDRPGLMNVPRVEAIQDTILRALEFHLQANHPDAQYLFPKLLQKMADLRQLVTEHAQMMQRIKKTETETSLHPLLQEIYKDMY
Sequence of Vitamin D3 receptor (Homo sapiens) (P11473 whole entry, looked up): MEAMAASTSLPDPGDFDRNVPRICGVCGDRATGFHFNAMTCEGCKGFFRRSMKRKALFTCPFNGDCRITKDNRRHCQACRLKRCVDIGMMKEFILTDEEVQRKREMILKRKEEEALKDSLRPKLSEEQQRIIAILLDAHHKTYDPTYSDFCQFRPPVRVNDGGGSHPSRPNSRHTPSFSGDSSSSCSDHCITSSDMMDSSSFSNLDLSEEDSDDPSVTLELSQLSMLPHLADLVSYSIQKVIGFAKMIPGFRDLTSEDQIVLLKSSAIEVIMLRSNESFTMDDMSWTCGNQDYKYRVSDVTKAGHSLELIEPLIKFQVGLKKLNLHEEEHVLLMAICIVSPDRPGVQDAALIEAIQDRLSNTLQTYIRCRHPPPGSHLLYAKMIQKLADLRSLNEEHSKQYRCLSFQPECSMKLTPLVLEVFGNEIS

Cc1ccc(S(=O)(=O)NC2CCCCC2)cc1
not listed: [15] | [16] | [17] | [18] | [19]
inactive: all other assays above

CCc1nn(CCCN2CCN(c3cccc(Cl)c3)CC2)c(=O)n1CCOc1ccccc1
active: [15] 18.8 µM
not listed: [1] | [4] | [6] | [16] | [17] | [18] | [19]
inactive: all other assays above

CC(=N\O)/C(C)=N/O
not listed: [3] | [4] | [5] | [6] | [7] | [15] | [18] | [19]
inactive: all other assays above

O=C1OCCN1/N=C/c1ccc([N+](=O)[O-])o1
not listed: [2] | [4] | [6] | [15] | [17]
inactive: all other assays above

O=C(Nc1ccc([N+](=O)[O-])cc1)Nc1ccc([N+](=O)[O-])cc1
active: [5] 0.75 µM | [15] 2.37 µM
not listed: [1] | [2] | [7] | [8] | [18]
inactive: all other assays above

COCc1c(C(C)C)nc(C(C)C)c(/C=C/[C@@H](O)C[C@@H](O)CC(=O)O)c1-c1ccc(F)cc1
not listed: [2] | [4] | [6] | [7] | [15] | [17]
inactive: all other assays above

NC(=O)N(O)[C@@H]1C=C[C@H](Oc2cccc(Oc3ccc(F)cc3)c2)C1
not listed: [5] | [14] | [16]
inactive: all other assays above

CCCCCCCC/C=C\CCCCCCCC(=O)OC
not listed: [4] | [5] | [6] | [15] | [18]
inactive: all other assays above

CCCCC(=O)O[C@]1(C(=O)CO)[C@@H](C)C[C@H]2[C@@H]3CCC4=CC(=O)C=C[C@]4(C)[C@@]3(F)[C@@H](O)C[C@@]21C
active: [15] 30.6 µM
not listed: [2] | [4] | [6] | [8] | [14] | [18] | [19]
inactive: all other assays above
